PP5 primary – blocks human protein phosphatase 5 activity | P53041 | purified PP5c, OMFP substrate fluorescence | inhibition, % at 6.7 µM | 0.18% of 320,000 active;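 active means inhibition above the campaign's mean inhibition across all tested compounds plus 3 SD, cut at about 9.5% in these data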;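 further: 0% = DMSO only and 100% = 100 µM cantharidin control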
PP1 counter – counter-screen for PP5 inhibitors: inhibitors of human PP1-alpha | P62136 | inhibition, % at 6.7 µM | purified PP1alpha, OMFP fluorescence | 0.9% of 320,000 active | AID 2235;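 active means inhibition above the mean inhibition of all tested compounds plus 3 SD, computed separately for each screening campaign, cut at about 15% in these data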
Fam108B inh – Fam108B inhibition, counter-screen for RBBP9 inhibitors; inhibition, % at 9.51 µM; AID 1947; recombinant Fam108B, FP-Rh probe fluorescence polarization; 0.33% of 300,000 active;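 active means inhibition above the screen mean inhibition plus 3 SD, computed separately per campaign, cut at about 18% in these data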;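 further: inhibitors lower polarization as less probe binds the enzyme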
LYPLA1 inh – LYPLA1 (human) inhibition in PME1 counter-screen | O75608 | recombinant LYPLA1, FP-Rh probe fluorescence polarization | inhibition, % at 5.9 µM | 0.16% of 320,000 active | AID 2174;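 active means inhibition above the mean of all tested compounds plus 3 SD, set per campaign, cut at about 14% in these data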;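 further: inhibitors block serine hydrolase probe labeling of LYPLA1 so polarization falls; 0% = enzyme with DMSO and 100% = wells lacking LYPLA1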
Target sequence (O75608 whole entry, looked up): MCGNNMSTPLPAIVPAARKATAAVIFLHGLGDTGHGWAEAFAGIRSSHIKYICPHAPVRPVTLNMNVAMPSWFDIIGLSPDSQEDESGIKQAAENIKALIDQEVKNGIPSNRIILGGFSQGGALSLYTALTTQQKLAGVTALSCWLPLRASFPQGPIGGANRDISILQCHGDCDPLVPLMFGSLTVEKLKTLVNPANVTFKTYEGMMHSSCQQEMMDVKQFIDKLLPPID
PME-1 primary – blocks human protein phosphatase methylesterase 1. Q9Y570. recombinant PME-1, FP-Rh probe fluorescence polarization. inhibition, % at 5.9 µM. 0.53% of 320,000 active. AID 2130;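 active means inhibition above the campaign mean of all compounds plus 3 SD, cut at about 26% in these data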;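 further: competitive labeling of PME-1 active site by serine hydrolase directed probe; 0% = PME-1 with DMSO and 100% = wells lacking PME-1 enzyme; inhibitors block probe labeling so polarization falls and inhibition rises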
Target sequence (Q9Y570 whole entry, looked up): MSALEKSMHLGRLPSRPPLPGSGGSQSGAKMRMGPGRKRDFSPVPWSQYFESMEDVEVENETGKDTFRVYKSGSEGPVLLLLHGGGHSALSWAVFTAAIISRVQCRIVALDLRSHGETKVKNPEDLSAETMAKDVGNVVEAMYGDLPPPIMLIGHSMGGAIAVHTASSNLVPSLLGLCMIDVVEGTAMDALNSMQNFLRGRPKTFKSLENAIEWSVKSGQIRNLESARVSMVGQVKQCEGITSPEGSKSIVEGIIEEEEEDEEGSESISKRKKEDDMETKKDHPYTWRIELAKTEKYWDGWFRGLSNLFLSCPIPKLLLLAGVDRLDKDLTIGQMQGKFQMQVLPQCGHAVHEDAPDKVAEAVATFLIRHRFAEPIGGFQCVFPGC
LYPLA2 inh – LYPLA2 (human) inhibition in PME1 counter-screen; O95372; recombinant LYPLA2, FP-Rh probe fluorescence polarization; inhibition, % at 5.9 µM; 0.38% of 320,000 active; AID 2177;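 active means inhibition above the screen-wide mean plus 3 SD, limit set per campaign, cut at about 26% in these data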;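 further: 0% = LYPLA2 with DMSO and 100% = wells lacking LYPLA2 enzyme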
PP1 inh confirm – human PP1 phosphatase inhibition, confirmation; shares compounds with PP1 counter; purified PP1alpha, OMFP substrate fluorescence; inhibition, % at 6.7 µM; 52% of 1,900 active;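 active means mean PP1 inhibition above a set limit taken from the earlier primary screen, cut at about 15% in these data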
PP5 counter – inhibits human PP5 phosphatase in PP1 counter-screen | shares compounds with PP1 counter | purified PP5c, OMFP fluorescence | inhibition, % at 6.7 µM | 4% of 1,900 active | AID 2360;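 active means mean PP5 inhibition over triplicate wells above about 9.5% taken from the earlier PP1 screen, limit read from the data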
Numbers without * were called inactive; nt = no result given. The list is not random: actives were taken first. Their share in the collection is about 1.8%.

SMILES	PP5 primary	PP1 counter	Fam108B inh	LYPLA1 inh	PME-1 primary	LYPLA2 inh	PP1 inh confirm	PP5 counter
O=C(CC1S/C(=N/N=C/c2c[nH]c3ccc(OCc4ccccc4)cc23)NC1=O)Nc1ccccc1 (stereo unspecified)	3.0	23.7*	4.2	-10.6	10.5	-5.7	24.4*	-5.6
O=C(Nc1ccc2oc(-c3ccccc3Cl)nc2c1)c1ncn[nH]1	0.6	18.9*	-10.5	-3.5	-17.1	-10.3	3.1	-5.6
CC1(C)CC(=O)c2c(O)cc(OCC(=O)N3CCN(c4ccccc4)CC3)cc2O1	2.8	19.6*	-2.1	0.0	1.4	-2.9	-2.3	-5.1
Nc1c(C(=O)N/N=C/c2ccc(Cl)cc2)cnn1-c1ccccc1	-1.8	3.4	2.0	2.7	-2.4	0.9	nt	nt
CCCn1c(=O)c(C(=O)NNS(=O)(=O)c2ccc(C)cc2)c(O)c2ccccc21	2.0	6.8	1.4	-2.5	0.7	5.8	nt	nt
Cc1cc(N/N=C/c2ccc(O)cc2O)nc(N2CCOCC2)n1	0.8	-0.1	8.9	-1.6	1.9	-2.5	nt	nt
Cc1nn(C)cc1CNC(=O)C1C2CCC(O2)C1C(=O)O (stereo unspecified)	69.7*	61.9*	0.9	1.4	6.5	-4.0	37.4*	40.9*
CC(NC(=O)COC(=O)C1(C)CC1(Cl)Cl)c1ccccc1 (stereo unspecified)	1.7	-4.6	nt	-0.7	-7.7	1.0	nt	nt
O=C(NC1CCCCC1)NC1C2CC3CC(C2)CC1C3 (stereo unspecified)	2.9	-4.6	1.4	1.1	3.1	6.8	nt	nt
Cc1nc(C(=O)Nc2cc(F)cc(Cl)c2)sc1C1(C)CC(c2ccccc2)=NO1 (stereo unspecified)	1.1	8.6	-4.7	-5.4	-1.5	-6.0	nt	nt
COc1cc(/C=C2\C(C)=C(C#N)c3nc(N)c(C#N)c(C)c32)ccc1OCC(=O)O	3.0	30.0*	-1.2	0.8	-7.2	-0.4	6.7	-0.4
O=C(OCC(=O)c1ccc[nH]1)c1cncc(Br)c1	2.0	-1.2	nt	1.1	-3.5	6.4	nt	nt
CC(C)C(=O)Nc1ccc(C(=O)c2ccccc2)cc1	1.2	-75.1	-4.7	-0.9	1.4	2.1	-0.6	-3.5
Cc1ccccc1NC(=O)C1CCC(=O)N1 (stereo unspecified)	0.2	1.6	2.5	-1.7	-1.7	-0.2	nt	nt
CCN1CCN(Cc2ccc(NC(=O)c3cc(NC(=O)C4=NN(c5ccccc5)C(=O)C4)cc(OC)c3)cc2C(F)(F)F)CC1	4.7	17.6*	8.5	-12.2	-0.3	-6.8	-5.8	-1.7
COc1ccc2c(c1)OC[C@H]1[C@H]2N2C(=O)c3cc(Br)ccc3NC(=O)[C@@]2(C)[C@H]1c1ccccc1	2.5	5.6	-29.3	-21.4	-39.6	-34.4	nt	nt
C#CCOCCOCCOCCNc1nc(N2CCN(C(=O)CCCCCCCCCCNC(=O)[C@H]([C@@H](C)CC)n3cc(CCCCN=C(N)N)nn3)CC2)nc(N2CCN(C(=O)CCCCCCCCCCNC(=O)[C@H](CO)n3cc(CCCCCN)nn3)CC2)n1	11.7*	73.3*	-10.3	-5.8	-10.2	8.3	45.4*	1.7
Cc1cc(OCCN2CCN(S(=O)(=O)c3ccccc3F)CC2)ccc1C(C)C	4.6	0.7	nt	1.7	0.4	1.9	nt	nt
CCCc1ccc(C(=O)NC(=O)c2ccccc2O)cc1	-0.7	-2.2	4.8	-0.6	-2.8	2.0	nt	nt
CCOC(=O)CC1(NC(=O)C2CCC(=O)N(CCc3ccccc3)C2)CCCCC1 (stereo unspecified)	-0.6	20.2*	-3.3	-4.7	1.8	-2.2	0.0	2.1
O=C(c1ccc(-c2ccccc2)cc1)N1CCN(c2ccccc2)CC1	3.0	5.2	-1.5	-0.3	-1.3	21.9	nt	nt
O=C(NC1CCCC1)C1CCC(CNS(=O)(=O)c2cccs2)CC1 (stereo unspecified)	-3.7	-0.6	-1.7	-2.1	1.7	2.7	nt	nt
O=C(N/N=C\c1cccc([N+](=O)[O-])c1O)C1COc2ccccc2O1 (stereo unspecified)	-1.5	-7.0	0.0	-4.9	0.8	-2.5	nt	nt
C=CCOc1ccc(C2=NOC(C(=O)Nc3ccc4c(c3)OCCO4)C2)cc1OC (stereo unspecified)	1.5	-2.7	2.2	-4.2	-1.6	-4.6	nt	nt
CC(=O)Nc1cc(NC(C)=O)c(N=Nc2ccccc2)cc1C	-2.6	-4.7	-2.8	0.6	2.5	-2.0	nt	nt
SMILES	PP5 primary	PP1 counter	Fam108B inh	LYPLA1 inh	PME-1 primary	LYPLA2 inh	PP1 inh confirm	PP5 counter
O=C(CN1C(=O)S/C(=C\c2ccccc2)C1=O)NNC(=O)c1ccccc1O	-0.4	11.5	3.5	-3.1	3.1	-0.3	nt	nt
Cc1ncc([N+](=O)[O-])n1CC(=O)Nc1ccc(OC(F)(F)Cl)cc1	2.7	0.8	-4.2	1.4	-2.1	3.4	nt	nt
Cc1ccc(Cn2cc(S(=O)(=O)c3ccc(C(C)C)cc3)c(=O)c3cc4c(cc32)OCO4)cc1	4.7	18.3*	-10.7	-5.8	-5.0	-0.1	17.9*	4.5
CCCCCCN1C(=O)C(O)=C(C(C)=O)C1c1ccc(Cl)cc1 (stereo unspecified)	3.4	22.6*	-0.9	1.7	-1.8	11.5	17.6*	2.2
CCOc1ccc(C2C(C(C)=O)=C(O)C(=O)N2CCc2c[nH]c3ccccc23)cc1 (stereo unspecified)	4.8	22.3*	2.9	-1.2	1.8	-0.1	28.9*	-1.0
CCCC(=O)NC(c1cccs1)c1cc([N+](=O)[O-])c2cccnc2c1O (stereo unspecified)	2.6	17.6*	3.7	-5.3	10.5	2.9	16.1*	6.3
CCOC(=O)c1cc(-c2ccccc2)sc1NC(=O)CN1C(=O)NC(CC)(c2ccccc2)C1=O (stereo unspecified)	2.5	17.8*	-7.8	-7.1	-14.5	-16.2	9.9	-4.7
Oc1c(C(c2ccccc2Cl)N2CCCC2)ccc2cccnc12 (stereo unspecified)	-1.4	20.7*	0.4	-1.0	0.8	4.9	10.8	0.4
Oc1ccccc1C1CCCCC1c1ccccc1 (stereo unspecified)	0.8	4.4	-3.5	-4.2	-2.7	-6.4	nt	nt
Cc1ccccc1OCCC(=O)Nc1ccccc1C(=O)NC1CC1	-0.2	-4.9	-1.7	0.5	5.7	-1.7	nt	nt
CN(C)/C=C1/C(=O)N(c2ccc([N+](=O)[O-])cc2)N=C1c1ccccc1	1.7	19.9*	4.9	0.4	4.7	-4.6	10.6	1.7
O=C(Nc1ccc2oc(-c3cccc4ccccc34)nc2c1)c1ncn[nH]1	-1.2	25.6*	-24.3	-11.0	-36.1	-33.1	3.8	-2.2
NS(=O)(=O)c1ccc(N=Nc2ccc(O)c3ncccc23)cc1	4.0	51.4*	6.0	0.0	5.6	-4.7	36.8*	-1.7
Cc1ccc(NC(=O)c2ccccc2N2C(=O)C3C4C=CC(C5CC45)C3C2=O)cc1C (stereo unspecified)	0.1	-0.9	-2.0	-1.1	1.9	22.1	nt	nt
O=C(O)C1C2CCC(O2)C1C(=O)Nc1ccc(Cl)cc1F (stereo unspecified)	69.2*	67.0*	-1.9	-0.6	-2.6	-3.1	25.8*	33.5*
CCCOc1ccc(C2C(C(=O)c3cc4ccccc4o3)=C(O)C(=O)N2c2cc(C)on2)cc1 (stereo unspecified)	0.7	27.4*	-8.7	-5.2	6.7	4.5	34.4*	1.5
COc1ccc(-c2c[n+]3c4n2CCCCC4=C(c2ccc(Br)cc2)C3)cc1	1.6	33.0*	4.2	-0.8	-0.5	0.4	-10.7	-1.3
Cc1cccc(NC(=O)CSCC(=O)OCc2ccccn2)c1	0.9	-1.5	0.2	-1.9	4.2	7.4	nt	nt
C(=N\Nc1nc2ccccc2[nH]1)/c1cccc2cccnc12	0.0	17.6*	7.3	0.2	51.5*	-5.7	11.0	-2.7

Compound activity (PubChem)
